Experimental data published in the supplement of paper PMC9492666.
Where a name gives a salt, the structure may show the parent alone.

System: HCC1937
Experiment: relative cell viability, compound + erastin, vs DMSO (fraction of DMSO control); higher = less growth inhibition
Conditions: 72 h
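Further: viability read by CCK-8 kit in 96-well plates, part of a combination screen pairing lipid-metabolism-targeting compounds with erastin.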

SMILES | relative cell viability
O=S(=O)(O)c1ccc2cc(N=Nc3cc(S(=O)(=O)O)c4cccnc4c3O)ccc2c1 + CCOc1ccccc1-n1c(C(C)N2CCN(C(=O)COc3ccc(Cl)cc3)CC2)nc2ccccc2c1=O [erastin] | 0.741
COc1ccc(-n2c(SCCCN3C(=O)c4cccc5cccc(c45)C3=O)nnc2-c2ccncc2)cc1 + CCOc1ccccc1-n1c(C(C)N2CCN(C(=O)COc3ccc(Cl)cc3)CC2)nc2ccccc2c1=O [erastin] | 0.437
CC(c1cc2ccccc2s1)N(O)C(N)=O (stereo not drawn) [Zileuton] + CCOc1ccccc1-n1c(C(C)N2CCN(C(=O)COc3ccc(Cl)cc3)CC2)nc2ccccc2c1=O [erastin] | 0.847
CC(C)(Oc1ccc(C2CC2(Cl)Cl)cc1)C(=O)O (stereo not drawn) [Ciprofibrate] + CCOc1ccccc1-n1c(C(C)N2CCN(C(=O)COc3ccc(Cl)cc3)CC2)nc2ccccc2c1=O [erastin] | 0.848
CCC(=O)O[C@]1(C(=O)SCF)[C@H](C)C[C@H]2[C@@H]3C[C@H](F)C4=CC(=O)C=C[C@]4(C)[C@@]3(F)[C@@H](O)C[C@@]21C [Fluticasone propionate] + CCOc1ccccc1-n1c(C(C)N2CCN(C(=O)COc3ccc(Cl)cc3)CC2)nc2ccccc2c1=O [erastin] | 0.967
COc1ccc2[nH]cc(CCNC(C)=O)c2c1 [Melatonine] + CCOc1ccccc1-n1c(C(C)N2CCN(C(=O)COc3ccc(Cl)cc3)CC2)nc2ccccc2c1=O [erastin] | 0.585
CCCc1c(-c2ccccc2)[nH]n(-c2ccccn2)c1=O [APX-115 free base] + CCOc1ccccc1-n1c(C(C)N2CCN(C(=O)COc3ccc(Cl)cc3)CC2)nc2ccccc2c1=O [erastin] | 0.615
CCc1c(C(=O)C(N)=O)c2c(OCC(=O)O)cccc2n1Cc1ccccc1 [Varespladib] + CCOc1ccccc1-n1c(C(C)N2CCN(C(=O)COc3ccc(Cl)cc3)CC2)nc2ccccc2c1=O [erastin] | 0.547
CN1CC(O)C2=C/C(=N/NC(N)=O)C(=O)C=C21 (stereo not drawn) [Carbazochrome] + CCOc1ccccc1-n1c(C(C)N2CCN(C(=O)COc3ccc(Cl)cc3)CC2)nc2ccccc2c1=O [erastin] | 0.484
CC(=O)c1c(C)cc2cccc(O)c2c1O [Nepodin] + CCOc1ccccc1-n1c(C(C)N2CCN(C(=O)COc3ccc(Cl)cc3)CC2)nc2ccccc2c1=O [erastin] | 0.7
O=C(Oc1ccc([N+](=O)[O-])cc1)N1CCN(Cc2cccc(Oc3ccccc3)c2)CC1 + CCOc1ccccc1-n1c(C(C)N2CCN(C(=O)COc3ccc(Cl)cc3)CC2)nc2ccccc2c1=O [erastin] | 0.199
CN1CCN(c2ccc(/C=C(\C#N)c3ccccc3Br)cc2)CC1 [DG172 (dihydrochloride)] + CCOc1ccccc1-n1c(C(C)N2CCN(C(=O)COc3ccc(Cl)cc3)CC2)nc2ccccc2c1=O [erastin] | 0.672
CCOP(=O)(OCC)C(=Cc1cc(C(C)(C)C)c(O)c(C(C)(C)C)c1)P(=O)(OCC)OCC + CCOc1ccccc1-n1c(C(C)N2CCN(C(=O)COc3ccc(Cl)cc3)CC2)nc2ccccc2c1=O [erastin] | 0.534
Cc1nc2ccc(C(=O)N3CCC4(CC3)CC(=O)c3c(cnn3C(C)C)C4)cc2[nH]1 + CCOc1ccccc1-n1c(C(C)N2CCN(C(=O)COc3ccc(Cl)cc3)CC2)nc2ccccc2c1=O [erastin] | 0.619
CCCCCCCCCCC[C@@H](C[C@@H]1OC(=O)[C@H]1CCCCCC)OC(=O)[C@H](CC(C)C)NC=O [Orlistat] + CCOc1ccccc1-n1c(C(C)N2CCN(C(=O)COc3ccc(Cl)cc3)CC2)nc2ccccc2c1=O [erastin] | 0.725
O=C(NN1CCCCC1)c1nn(-c2ccc(Cl)cc2Cl)c(-c2ccc(C#Cc3ccc(C(F)(F)F)cc3)s2)c1CNS(=O)(=O)N1CCCC1 + CCOc1ccccc1-n1c(C(C)N2CCN(C(=O)COc3ccc(Cl)cc3)CC2)nc2ccccc2c1=O [erastin] | 0.496
CCCCCCCCCCCCCCOc1ccc(C(=O)O)o1 + CCOc1ccccc1-n1c(C(C)N2CCN(C(=O)COc3ccc(Cl)cc3)CC2)nc2ccccc2c1=O [erastin] | 0.56
Cc1c(C(=O)NN2CCOCC2)nn(-c2ccc(Cl)cc2Cl)c1-c1ccc(I)cc1 + CCOc1ccccc1-n1c(C(C)N2CCN(C(=O)COc3ccc(Cl)cc3)CC2)nc2ccccc2c1=O [erastin] | 0.1
CSc1ccc(C(=O)/C=C/c2cc(C)c(OC(C)(C)C(=O)O)c(C)c2)cc1 [Elafibranor] + CCOc1ccccc1-n1c(C(C)N2CCN(C(=O)COc3ccc(Cl)cc3)CC2)nc2ccccc2c1=O [erastin] | 0.858

SMILES | relative cell viability
O=C(c1c2ccccc2cc2ccccc12)N1CCC(N2CCC[C@@H](C(=O)N3CCOCC3)C2)CC1 + CCOc1ccccc1-n1c(C(C)N2CCN(C(=O)COc3ccc(Cl)cc3)CC2)nc2ccccc2c1=O [erastin] | 0.514
CN(C)C(=N)NC(=N)N [Metformin hydrochloride] + CCOc1ccccc1-n1c(C(C)N2CCN(C(=O)COc3ccc(Cl)cc3)CC2)nc2ccccc2c1=O [erastin] | 0.943
C[C@H](CCOc1cccc(CC(=O)O)c1)N(Cc1cccc(C(F)(F)F)c1Cl)CC(c1ccccc1)c1ccccc1 [RGX-104 free Acid] + CCOc1ccccc1-n1c(C(C)N2CCN(C(=O)COc3ccc(Cl)cc3)CC2)nc2ccccc2c1=O [erastin] | 0.564
O=C(c1ccc(-c2nc3ccc(F)cc3o2)cc1)N1CCN(C(=O)C2(O)CC2)CC1 + CCOc1ccccc1-n1c(C(C)N2CCN(C(=O)COc3ccc(Cl)cc3)CC2)nc2ccccc2c1=O [erastin] | 0.588
CCOC(=O)N1c2ccc(C(F)(F)F)cc2[C@@H](N(Cc2cc(C(F)(F)F)cc(C(F)(F)F)c2)C(=O)OC)C[C@H]1CC [Torcetrapib] + CCOc1ccccc1-n1c(C(C)N2CCN(C(=O)COc3ccc(Cl)cc3)CC2)nc2ccccc2c1=O [erastin] | 0.66
CCCCCC=CC(=O)CCc1ccc(O)c(OC)c1 [6-Shogaol] + CCOc1ccccc1-n1c(C(C)N2CCN(C(=O)COc3ccc(Cl)cc3)CC2)nc2ccccc2c1=O [erastin] | 0.639
COc1ccc(-c2c[nH]c3nccc(-c4ccsc4)c23)c(OC)c1 + CCOc1ccccc1-n1c(C(C)N2CCN(C(=O)COc3ccc(Cl)cc3)CC2)nc2ccccc2c1=O [erastin] | 0.675
CC(=O)O[C@H](CC=C(C)C)C1=CC(=O)c2c(O)ccc(O)c2C1=O [Acetyl shikonin] + CCOc1ccccc1-n1c(C(C)N2CCN(C(=O)COc3ccc(Cl)cc3)CC2)nc2ccccc2c1=O [erastin] | 0.617
O=C(Nc1cccnn1)N1CCC(=Cc2cccc(Oc3ccc(C(F)(F)F)cn3)c2)CC1 + CCOc1ccccc1-n1c(C(C)N2CCN(C(=O)COc3ccc(Cl)cc3)CC2)nc2ccccc2c1=O [erastin] | 0.667
CC(C)(CCCCCC(O)CCCCCC(C)(C)C(=O)O)C(=O)O + CCOc1ccccc1-n1c(C(C)N2CCN(C(=O)COc3ccc(Cl)cc3)CC2)nc2ccccc2c1=O [erastin] | 0.421
CCOc1cc(CC(=O)N[C@@H](CC(C)C)c2ccccc2N2CCCCC2)ccc1C(=O)O [Repaglinide] + CCOc1ccccc1-n1c(C(C)N2CCN(C(=O)COc3ccc(Cl)cc3)CC2)nc2ccccc2c1=O [erastin] | 0.711
CC(C)(C)N1C(=O)C(Nc2ccc(N3CCCCC3)cc2)=C(c2ccccc2)S1(=O)=O + CCOc1ccccc1-n1c(C(C)N2CCN(C(=O)COc3ccc(Cl)cc3)CC2)nc2ccccc2c1=O [erastin] | 0.678
c1cc(-c2cnn3cc(-c4ccc(OCCN5CCCCC5)cc4)cnc23)ccn1 [Dorsomorphin dihydrochloride] + CCOc1ccccc1-n1c(C(C)N2CCN(C(=O)COc3ccc(Cl)cc3)CC2)nc2ccccc2c1=O [erastin] | 0.0948
CCN(CC)CCN(Cc1ccc(-c2ccc(C(F)(F)F)cc2)cc1)C(=O)Cn1c(SCc2ccc(F)cc2)nc(=O)c2c1CCC2 [Darapladib] + CCOc1ccccc1-n1c(C(C)N2CCN(C(=O)COc3ccc(Cl)cc3)CC2)nc2ccccc2c1=O [erastin] | 0.0574
O=C(O)c1cc2c(Cl)c(N3CCN(S(=O)(=O)c4c(Cl)cccc4Cl)CC3)ccc2o1 [Vonafexor] + CCOc1ccccc1-n1c(C(C)N2CCN(C(=O)COc3ccc(Cl)cc3)CC2)nc2ccccc2c1=O [erastin] | 0.846
CC(C)(Oc1ccc(C(=O)c2ccc(Cl)cc2)cc1)C(=O)O [Fenofibric acid] + CCOc1ccccc1-n1c(C(C)N2CCN(C(=O)COc3ccc(Cl)cc3)CC2)nc2ccccc2c1=O [erastin] | 0.677
CC1(C)CC[C@]2(C(=O)O[C@@H]3O[C@H](CO)[C@@H](O)[C@H](O)[C@H]3O)CC[C@]3(C)C(=CC[C@@H]4[C@@]5(C)CC[C@H](O[C@@H]6O[C@H](C(=O)O)[C@@H](O)[C@H](O)[C@H]6O)C(C)(C)[C@@H]5CC[C@]43C)[C@@H]2C1 [Chikusetsusaponin IVa] + CCOc1ccccc1-n1c(C(C)N2CCN(C(=O)COc3ccc(Cl)cc3)CC2)nc2ccccc2c1=O [erastin] | 0.592
O=P(O)(O)OC(CO)CO [β-Glycerol phosphate disodium salt pentahydrate] + CCOc1ccccc1-n1c(C(C)N2CCN(C(=O)COc3ccc(Cl)cc3)CC2)nc2ccccc2c1=O [erastin] | 0.614
CCN(CC)CCCC(C)Nc1c2ccc(Cl)cc2nc2ccc(OC)cc12 (stereo not drawn) [Quinacrine dihydrochloride] + CCOc1ccccc1-n1c(C(C)N2CCN(C(=O)COc3ccc(Cl)cc3)CC2)nc2ccccc2c1=O [erastin] | 0.164
